Compound activity deposited in PubChem by The Scripps Research Institute Molecular Screening Center.
Fam108B counter – Fam108B inhibition, counter-screen for RBBP9 inhibitors. recombinant Fam108B, FP-Rh probe fluorescence polarization. inhibition, % at 9.51 µM. 0.33% of 300,000 active. AID 1947;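 active = inhibition above the screen mean inhibition plus 3 SD, computed separately per campaign, cut at about 18% in these data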;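 note: inhibitors lower polarization as less probe binds the enzyme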
PAD4 FP inh – PAD4 (human) enzyme inhibition; Q9UM07; AID 485272; inhibition, % at 6.36 µM; recombinant PAD4, RCA probe fluorescence polarization; 0.41% of 330,000 active;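 active = percent inhibition above a cutoff equal to the mean of all tested compounds plus 3 SD, cut at about 15% in these data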;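 note: 0% = PAD4 with RCA probe and DMSO and 100% = probe without PAD4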
Target sequence (Q9UM07 whole entry, looked up): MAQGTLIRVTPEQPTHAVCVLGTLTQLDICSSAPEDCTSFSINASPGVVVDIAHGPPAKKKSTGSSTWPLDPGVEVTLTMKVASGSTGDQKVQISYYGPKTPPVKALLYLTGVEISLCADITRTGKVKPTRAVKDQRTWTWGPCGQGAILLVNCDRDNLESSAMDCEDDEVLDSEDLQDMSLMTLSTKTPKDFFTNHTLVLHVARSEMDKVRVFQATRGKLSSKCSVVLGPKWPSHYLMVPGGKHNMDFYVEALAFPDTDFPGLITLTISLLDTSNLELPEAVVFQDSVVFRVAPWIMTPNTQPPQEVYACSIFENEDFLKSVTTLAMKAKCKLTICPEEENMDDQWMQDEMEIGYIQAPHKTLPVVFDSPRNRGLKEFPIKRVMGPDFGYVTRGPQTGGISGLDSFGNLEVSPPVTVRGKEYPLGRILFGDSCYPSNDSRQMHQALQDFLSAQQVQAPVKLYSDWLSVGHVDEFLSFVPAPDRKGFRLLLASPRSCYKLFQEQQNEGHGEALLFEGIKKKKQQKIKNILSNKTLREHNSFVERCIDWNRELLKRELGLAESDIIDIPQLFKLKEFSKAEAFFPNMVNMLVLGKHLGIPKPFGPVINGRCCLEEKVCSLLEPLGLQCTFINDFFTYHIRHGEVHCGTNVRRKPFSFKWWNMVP
GSTO1 inh – GSTO1 inhibition, counter-screen for RBBP9 inhibitors. inhibition, % at 5.96 µM. 1.1% of 300,000 active. recombinant GSTO1, activity-based probe fluorescence polarization;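 active = inhibition above the campaign mean inhibition plus 3 SD, cut at about 35% in these data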;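 note: 0% = GSTO1-1 with DMSO and 100% = wells lacking GSTO1-1 enzyme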
pPAFAH inh – inhibitors of human plasma PAF acetylhydrolase (pPAFAH) | recombinant pPAFAH, FP-rhodamine probe fluorescence polarization | inhibition, % at 3.39 µM | 1.5% of 330,000 active | AID 463082;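 active = inhibition above the mean inhibition across the screen plus 3 SD, cut at about 25% in these data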;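 note: inhibitors block binding of the rhodamine activity-based probe so polarization drops; 0% = enzyme with DMSO and 100% = wells lacking pPAFAH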
PME-1 primary – blocks human protein phosphatase methylesterase 1; Q9Y570; recombinant PME-1, FP-Rh probe fluorescence polarization; inhibition, % at 5.9 µM; 0.53% of 320,000 active;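 active = inhibition above the campaign mean of all compounds plus 3 SD, cut at about 26% in these data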;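 note: competitive labeling of PME-1 active site by serine hydrolase directed probe; 0% = PME-1 with DMSO and 100% = wells lacking PME-1 enzyme; inhibitors block probe labeling so polarization falls and inhibition rises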
Numbers without * were called inactive; · = no result shown. Hits are enriched below; roughly 2.3% of the tested compounds scored in any of these assays.

SMILES | Fam108B counter | PAD4 FP inh | GSTO1 inh | pPAFAH inh | PME-1 primary
O=C(NCC1CCCN(Cc2cccc(F)c2)C1)c1cccc2ccccc12 (centres undefined) | 7 | -2 | 4 | 3 | -2
Cc1cccc(N2CCN(C(=O)N3CCOCC3)CC2)c1C | 1 | -2 | 3 | 12 | 3
Cc1ccc(S(=O)(=O)N2CCC(C(=O)OCCOc3ccccc3)CC2)cc1C | -4 | -3 | 4 | 28* | 1
CN(C)S(=O)(=O)c1cccc(NC(=O)c2cc([N+](=O)[O-])ccc2N2CCCCC2)c1 | · | 3 | · | 7 | 46*
CSc1ccc(Cl)c(C(=O)NNC(=O)c2csc(N3CCOCC3)n2)c1 | 2 | 2 | -4 | 2 | 4
COCCCNc1nc2ccccc2nc1NS(=O)(=O)c1ccc(OC)cc1 | -3 | -1 | 2 | 5 | 2
N#C/C(=C/c1ccc(O)c(O)c1)C(=O)NCc1ccc(Cl)cc1 | 4 | -2 | 24 | 30* | 15
O=C(COC(=O)Cc1ccsc1)Nc1ccccc1 | 2 | -2 | 0 | 27* | 1
Cc1ccc2[nH]cc(C(=O)CCl)c2c1 | -4 | 2 | 93* | 2 | 3
COc1ccc(Nc2ncnc3c2cnn3-c2ccccc2)cc1OC | 3 | -1 | 3 | 3 | 5
CCCCn1c(N)c(N(CCOC)C(=O)CSc2ccccc2C)c(=O)[nH]c1=O | 0 | 1 | 4 | 3 | 1
COc1ccccc1/C=N/NC(=O)c1[nH]c(C)c(C(=O)N/N=C/c2ccccc2OC)c1C | -4 | -2 | -4 | 5 | -23
Nc1ccc2oc(-c3cc(Br)ccc3Cl)nc2c1 | 5 | -1 | 3 | 12 | 28*
CCOC(=O)NC1(NC(C)C)Oc2ccccc2O1 | 2 | -2 | 37* | 9 | 0
Cc1ccc(C(=O)O)cc1-c1ccc(/C=C2/NC(=O)N(c3ccccc3)C2=O)o1 | 1 | -2 | -18 | 29* | -6
c1ccc(-c2ccc3ccccc3n2)cc1 | 1 | 4 | -14 | -2 | -6
O=C(C(Cl)Cl)N1CCN(Cc2ccccc2)CC1 | -3 | -4 | 35* | 0 | -6
CCCc1cc(=O)[nH]c(SCC(=O)Nc2ccc(C)cc2)n1 | 4 | -6 | -7 | 1 | 0
COc1ccc(C)cc1Nc1n[n+](-c2ccccc2)c(-c2ccc(OC)c(OC)c2OC)s1 | 6 | -1 | 2 | 10 | 3
Cc1noc(C)c1CSc1nc2ccccc2nc1NS(=O)(=O)c1ccc(Cl)cc1 | -6 | 1 | -1 | -6 | 27*
Cc1ccc(CNC(=O)COc2ccc(C)nc2[N+](=O)[O-])cc1 | 1 | 0 | 5 | 2 | -2
Cc1ccc(/C=C/C(=O)O)cc1S(=O)(=O)Nc1ccc(C(=O)O)cc1 | 5 | 4 | 7 | 0 | -6
Cc1cc(C(=O)Nc2c(C)nn(Cc3ccccc3Cl)c2C)no1 | 1 | -3 | 6 | 26* | 0
Cc1nnsc1C(=O)NC1CCCc2c1cnn2-c1ccc(C(C)(C)C)cc1 (centres undefined) | -3 | 0 | 35* | 11 | 2
O=C(C(Cl)Cl)N1CCN(Cc2ccc3c(c2)OCO3)CC1 | 0 | -2 | 0 | 1 | -4
SMILES | Fam108B counter | PAD4 FP inh | GSTO1 inh | pPAFAH inh | PME-1 primary
CC(OC(=O)C1CCN(c2ccc(C(F)(F)F)cn2)CC1)C(=O)Nc1cccc([N+](=O)[O-])c1 (centres undefined) | · | 2 | · | 2 | -23
Cc1cc(C)cc(NC(=O)CCC(=O)N2CCSc3ccccc32)c1 | -1 | -3 | -4 | 12 | -1
NC(=S)NNc1ccnc2cc(Cl)ccc12 | 1 | 1 | 13 | 2 | 5
CC(=O)Nc1cccc(-c2cc(-c3c(Cl)cccc3Cl)no2)c1 | -5 | -2 | -15 | 28* | -6
Cc1ccc(NC2=C/C(=N/S(=O)(=O)c3cccs3)c3ccccc3C2=O)cc1C | 5 | -17 | 30 | -2 | 4
CN(C)c1ccc2nc3ccc(=[N+](C)C)cc-3sc2c1 | -3 | -3 | 36* | 3 | 4
COC(=O)c1c(NC(=O)COC(=O)CCNS(=O)(=O)c2ccccc2)sc(C)c1C | 2 | 1 | 3 | 26* | -4
NS(=O)(=O)c1ccc(N=Nc2c[nH]c(=O)c(O)c2)cc1 | 4 | 3 | 64* | 9 | -66
CCOc1ccc(Nc2nc(Cc3nnc(SCC(=O)O)o3)cs2)cc1 | 6 | -3 | 32 | 28* | 2
O=C(Nc1nnc(-c2ccc3c(c2)CCCC3)o1)C1COc2ccccc2O1 (centres undefined) | 0 | 4 | -37 | 31* | -1
O=C(/C=C\c1ccccc1OC(=O)c1ccccc1F)c1cc2ccccc2o1 | -16 | -1 | -27 | 6 | -20
O=c1[nH]c(=S)[nH]c2c1C(c1ccc(Br)cc1)c1c([nH]c(=S)[nH]c1=O)O2 | -7 | -23 | -236 | 27* | -54
CC1(OC(=O)c2ccco2)C(=O)C=C2C=C(c3ccsc3)OC=C2C1=O (centres undefined) | 9 | -8 | 30 | 50* | 6
O=[N+]([O-])c1cc(S(=O)(=O)Nc2cccc(C(F)(F)F)c2)ccc1-n1nnc2ccccc21 | -4 | -2 | -43 | 23 | 33*
Cc1ccc(S(=O)(=O)NCc2ccc(C(=O)N3CCN(c4ccccn4)CC3)cc2)cc1 | -2 | -1 | 1 | 9 | 0
Cc1ccccc1-n1c(C)cc(/C=N/Nc2ccc([N+](=O)[O-])cn2)c1C | -6 | 0 | -2 | 5 | 2
CC(C(=O)NC(C)(C)C)N(C(=O)CS(=O)CC(=O)Nc1ccc(F)cc1)C1CCCC1 (centres undefined) | 0 | -2 | 1 | 0 | -2
COc1ccc(NC(=O)/C(C#N)=C/c2ccc(-c3ccccc3C(=O)O)o2)cc1 | 3 | 4 | 4 | -2 | -5
COc1ccc(C2CC(c3cccs3)=NN2S(C)(=O)=O)cc1 (centres undefined) | -3 | 2 | 0 | -3 | 8
CC(NC(=O)COc1ccccc1)C1COc2ccccc2O1 (centres undefined) | 7 | -1 | 5 | -1 | 3
C/C(=N\NC(=O)c1cc(-c2ccc(C)s2)[nH]n1)c1ccco1 | -2 | 3 | -5 | -1 | -20
CCCOc1cccc(C(=O)NCCNC(=O)c2ccc(C)nc2)c1 | 3 | -1 | 9 | 3 | 7
Cc1ccc(NS(=O)(=O)c2ccc(OCC(=O)NCc3cccnc3)cc2)cc1 | 1 | -2 | 14 | 26* | 17
CCCCN1C(=O)C(=O)N(CC(=O)Nc2sc(CC)cc2C(=O)OCC)C1=O | -1 | -1 | 11 | 33* | -4
CCCNC(=O)c1ccc2nc(-c3ccccc3)c(-c3ccccc3)nc2c1 | -2 | -3 | -5 | 0 | -3
Cc1sc2ncnc(Sc3ccccc3C(=O)O)c2c1C | 2 | 6 | -9 | 1 | 2
CC(OC(=O)CCN=C1NS(=O)(=O)c2ccccc21)C(=O)N(C)c1ccccc1 (centres undefined) | 0 | -2 | -1 | -1 | -6
Cc1cc(SCC(=O)N/N=C/c2ccc(O)c(O)c2)c(C)cc1Br | -2 | 0 | 22 | 26* | 10
